HT1080 IDH1KD tx = toxicity to HT-1080 IDH1 knockdown cells (counter line); Potency, µM (titrated, usually from 46.1 µM), inactives show at the highest dose activity, negative = toxicity, hits mostly cytotoxic; HT-1080 IDH1 knockdown viability, ATP luminescence, 48 h; actives 2% (n = 360,000);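 also: 0% = DMSO wells and -100% = cell-free medium wells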
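Knockdown cells (IDH1KD HT-1080) received compounds 2 h after plating at 750 cells/well and were kept 48 h at 37 °C in 5% FBS RPMI. A CellTiter-Glo luminescence read gave % activity for curve fitting.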
HepG2 viability = kills HepG2 cells in TGF-b inhibitor counter-screen. HepG2 CAGA-GFP viability, ATP luminescence, 18 h. Potency, µM (series often up to 46.1 µM), for inactives: top-dose activity change, negative = cytotoxicity, hits mostly cytotoxic. actives 0.76% (n = 410,000)
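HepG2 CAGA-GFP cells (1000/well, DMEM with 1% FBS) received compound, then TGF-beta at 500 pg/mL final, and were incubated 18 hours at 37 degrees C. Viability was read by CellTiter-Glo luminescence. Media-only wells were set as complete cell-killing and DMSO as no toxicity.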
DT40 TDP1 CPT = growth inhibition of DT40 Tdp1-/-;hTDP1 cells with camptothecin (screen for TDP1 inhibitors). chicken DT40 Tdp1-/-;hTDP1 cells + 20 nM CPT, ATP luminescence, 48 h. Potency, µM (doses to about 46.2 µM), for the others: at the top dose activity change, negative = growth inhibition, hits mostly inhibitors. actives 12% (n = 420,000); also: % is scaled to controls: 0 for no effect and ±100 for the full control effect; nearly all actives have a fitted effect of over 55% in size
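Chicken DT40 Tdp1-/- cells complemented with human TDP1, 400 cells/well, exposed to compounds plus 20 nM camptothecin for at least 48 h at 37 C; viability read as ATP content by CellTiter-Glo luminescence.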
HT1080NT lethal = kills 2HG-producing HT-1080-NT fibrosarcoma cells. Potency, µM (series often up to 46.1 µM), for inactives: at the top dose activity, negative = less viability, most hits filed as cytotoxic. HT-1080-NT fibrosarcoma viability, CellTiter-Glo ATP luminescence, 48 h. actives 1.6% (n = 360,000);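 also: NT is the 2HG producing partner of a matched IDH1 knockdown line; 0% = DMSO-treated cells and -100% = media-only wells without cells; nearly all actives have a fitted effect of over 55% in size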
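HT-1080-NT; 750 cells/well; 5% FBS RPMI; 48 h compound, 37 degrees C; CellTiter-Glo luminescence; curve fitting and curve-class assignment.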
DT40 TDP1 no CPT = qHTS for Inhibitors of human tyrosyl-DNA phosphodiesterase 1 (TDP1): qHTS in cells in absence of CPT | Potency, µM (top dose mostly 46.2 µM), without a hit: top-dose activity change, negative = growth inhibition, usual class: inhibitors | AID 686978, 2013 | actives 15% (n = 420,000) | DT40 Tdp1-/- hTDP1 cells, no CPT, ATP luminescence, 48 h; also: % is scaled to controls: 0 for no effect and ±100 for the full control effect; nearly all actives have a fitted effect of over 55% in size
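DT40 Tdp1-/-;hTDP1 cells, no CPT (DMSO vehicle only), 400 cells/well; compounds pin-transferred; ≥48 hr, 37 °C; CellTiter-Glo 30 min RT dark, luminescence read.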
TGFb inhibitor = blocks TGF-b signaling; Potency, µM (doses to about 46.1 µM), without a hit: at the highest dose activity, negative = inhibition, hits mostly inhibitors; AID 588855; actives 1.2% (n = 410,000); HepG2 CAGA-GFP TGF-b/SMAD3 reporter, GFP fluorescence, 18 h; TGF-beta stimulated, 500 pg/mL final; also: % is scaled to controls: 0 for no effect and ±100 for the full control effect; nearly all actives have a fitted effect of over 65% in size
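Using HEPG2 CAGA-GFP reporter cells at 1000 cells/well, we pinned test compounds, stimulated with recombinant TGF-beta (500 pg/mL final) and measured total well GFP after 18 h.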
Numbers without * were called inactive; ? = inconclusive; . = no result shown. This is a sample that favours compounds with a hit; in the whole collection about 17% have one here. Calls follow the shape of the dose curve; as a rule, active = well fitted curve in the direction sought with a large enough effect; inconclusive = small, poorly fitted or top-dose-only effect, or another doubt; inactive = no such curve, though single readings can be large; an effect the other way counts as inactive or inconclusive. Potency is read from the fitted curve at half-maximal effect.

SMILES	HT1080 IDH1KD tx	HepG2 viability	DT40 TDP1 CPT	HT1080NT lethal	DT40 TDP1 no CPT	TGFb inhibitor
NC(=O)CN(c1ccc(Oc2ccccc2)cc1)S(=O)(=O)c1ccccc1	-13%	15%	21µM*	-4%	?	5%
COc1ccc(S(=O)(=O)N(CC(=O)N2CCN(c3ccccc3OC)CC2)c2ccccc2)cc1	-23%	-5%	21µM*	-22%	12µM*	-11%
C#CCOCCOCCOCCNc1nc(N2CCN(C(=O)CCCCCCCCCCNC(=O)Cn3cc(CCCCCN)nn3)CC2)nc(N2CCN(C(=O)CCCCCCCCCCNC(=O)[C@H]([C@@H](C)CC)n3cc(CCCCCN)nn3)CC2)n1	?	-116%	23µM*	?	?	?
CCn1c(SCc2c(F)cccc2Cl)nc(=O)c2c(C(=O)OC)cc(C3CC3)nc21	.	-4%	-8%	.	?	-20%
O=C(c1ccc2c(c1)OCO2)N(Cc1ccco1)C1(C(=O)NC2CCCCC2)CCCCC1	-21%	-5%	12µM*	-10%	16µM*	1%
CC(=O)c1ccc(N2CCN(c3ncnc4c3c(-c3ccccc3)cn4-c3cccc(C)c3)CC2)cc1	.	-3%	-14%	.	-20%	-2%
Cc1cc(NC(=O)CCC(=O)N(c2ccccc2)C(C(=O)NC2CCCC2)c2ccc(F)cc2)no1 (stereo not drawn)	-7%	3%	5%	-6%	-16%	-3%
CCc1sc(Nc2ccc(Cl)cc2)nc1-c1cc2cccc(OC)c2oc1=O	.	-20%	?	.	21µM*	-34%
COc1cccc(CC(=O)Nc2ncc(C)s2)c1	-18%	-26%	8.2µM*	-8%	15µM*	-45%
CC(C)(C)NC(=O)C(c1ccccc1)n1c(=O)c(-c2ccco2)nc2ccccc21 (stereo not drawn)	-9%	.	?	-24%	?	.
Cc1sc2ncnc(N3CCN(Cc4ccccc4)CC3)c2c1-c1ccccc1	13%	5%	?	3%	?	4%
CC(C)NC[C@H](O)COc1cccc2ccccc12	.	-21%	?	.	?	11%
CCCn1c2ccccc2c2cnn(CC(=O)NCCCOC)c(=O)c21	-1%	-1%	-3%	1%	-14%	8%
CCCC(=O)c1c(NCCO)cc(C)oc1=O	-1%	-8%	-10%	-1%	2%	-12%
CCOC(=O)C1(CC2CCCCO2)CCN(Cc2c(C)cc(C)cc2-n2cccn2)CC1 (stereo not drawn)	-4%	-13%	?	-6%	29µM*	20%
Cc1cc(C)nc(/N=C(/NC(=O)Nc2cccc(Cl)c2)Nc2ccccc2)n1	13%	-2%	?	2%	18µM*	-6%
Cc1ccc2cc(CN(Cc3nnnn3C3CCCCC3)CC3CCCO3)c(=O)[nH]c2c1 (stereo not drawn)	?	-22%	15µM*	-2%	16µM*	-33%
CC1=C(C(=O)NCc2ccc(C)cc2)C2(CCCCC2)OC1=O	.	0%	5%	.	?	-5%
CCCCc1c(C)[nH]c2c(OC)cccc2c1=S	.	-13%	-7%	.	?	-19%
COc1ccc(-c2noc(N3CCC(C(=O)N4CCN(c5ccccn5)CC4)CC3)n2)cc1	-14%	-27%	23µM*	-15%	10µM*	-6%
COc1cc(C(CC(=O)NCc2ccccc2)N2Cc3ccccc3C2=O)cc(OC)c1OC (stereo not drawn)	.	-17%	-21%	.	-29%	19%
CC(C)c1ccc(C(=O)CC2(O)C(=O)N(CCc3ccccc3)c3ccc(Cl)cc32)cc1 (stereo not drawn)	.	-104%	?	.	?	16µM*
CCOC(=O)c1c(C)c(C(=O)NCCOC)c(C)n1CC	-1%	3%	-1%	7%	0%	-3%
CC(=O)c1ccc(OCC(=O)Nc2ccc(N3CCCCC3)cc2)cc1	-3%	-17%	-24%	-1%	?	4%
COc1cc(/C=C2\CC/C(=C\c3ccc(OCCO)c(OC)c3)C2=O)ccc1OCCO	-13%	2%	?	-25%	23µM*	0%
SMILES	HT1080 IDH1KD tx	HepG2 viability	DT40 TDP1 CPT	HT1080NT lethal	DT40 TDP1 no CPT	TGFb inhibitor
CCCCCn1c(=O)[nH]c2cc(C(=O)NCc3ccccc3)ccc2c1=O	.	-21%	1%	.	-22%	-1%
CC(Oc1ccccc1)C(=O)N[C@@H]1C(=O)N2C(C(=O)O)C(C)(C)S[C@H]12 (stereo partly drawn)	.	16%	-1%	.	8%	10%
CCOC(=O)c1cc(-c2ccc(OC)cc2)n(CCC(=O)Nc2nc3ccc(OCC)cc3s2)c1C	.	-16%	16µM*	.	9.2µM*	0%
COc1ccc(/C=C2\CN(Cc3ccccc3)C/C(=C\c3ccc(OC)c(O)c3)C2=O)cc1O	2.3µM*	-64%	5.2µM*	?	2.1µM*	5µM*
COc1ccc(OC)c(S(=O)(=O)NC(=O)C2(C)CCN2C(=O)Cc2ccccc2Cl)c1 (stereo not drawn)	?	19%	11%	10%	5%	14%
COc1ccc(-c2cc(-c3ccc4c(c3)NC(=O)CO4)nc3c2COc2ccc(F)cc2-3)cc1	.	-14%	?	.	1.5µM*	2%
O=C1c2cccc3cccc(c23)C(=O)N1CC1CCN(CC(O)COc2ccc3ccccc3c2)CC1 (stereo not drawn)	15µM*	16µM*	15µM*	18µM*	12µM*	?
Cc1ccc(C)c(OCC(O)CN2C(C)CCCC2C)c1 (stereo not drawn)	?	-49%	23µM*	-6%	?	0%
CCc1nc2c(OCc3cccc(OC)c3)cccn2c1N(C)C(=O)c1ccccc1F	-18%	-25%	?	-8%	?	14%
COc1ccc(-c2ccc(/C=C3\C(=O)N(c4ccccc4)N=C3c3ccccc3)o2)c([N+](=O)[O-])c1	1%	-4%	?	0%	21µM*	7%
NC(=S)NN=C1c2ccccc2-c2ccccc21	-7%	-111%	5.2µM*	-8%	2.9µM*	6.3µM*
CC(C)Nc1nc(NCCN2CCNC2=O)c2sccc2n1	0%	-1%	10%	13%	-1%	12%

Screens from PubChem BioAssay.
